These results are taken from PubChem BioAssay (NCATS).

Molecules are shown by their SMILES. Results filed as inconclusive are left out. Unmarked numbers belong to inactive results. The source made the active and inactive calls. Calls come from the whole dose curve; as a rule, active = well fitted inhibition curve with a large enough effect; inconclusive = small, poorly fitted or top-dose-only effect; inactive = flat fitted curve, though single readings scatter.

Test [1] in a line: Drug repurposing screens with cells derived from glioblastoma tumor samples (AID 1345199). Note: nearly all actives have a fitted effect of over 40% in size. The settings on record: GBM patient neurospheres viability, ATP luminescence, 48 h. Summed up:
(§1)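 Four patient lines of CD133+ GBM neurospheres were screened at several concentrations; hits were retested in those lines plus three slower-growing GBM lines, using 48-hour treatment and ATP-based viability.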

The next test concerns astro (control astrocytes). The test is described as above. The settings on record: viability, ATP luminescence, 48 h; series mostly up to 45.9 µM. Summed up: as §1
Setting [2] is: at 45.9 µM (top of the series), tumour line B.
Where [3] appears, read: at 45.9 µM (top of the series), tumour line D.
Setting [4] is: at 46 µM (top of the series), tumour line A.
The mark [5] stands for this setting: at 46.1 µM (top of the series), tumour line C.
Where [6] appears, read: at 20 µM (top of the series), tumour line C.
The mark [7] stands for this setting: at 21.2 µM (top of the series), tumour line B.
Setting [8] is: at 21.2 µM (top of the series), tumour line D.
Setting [9] is: at 21.3 µM (top of the series), tumour line A.
% is set by controls: 0 for no effect and ±100 for the full control effect; potency is the fitted concentration of half-maximal effect.

Take `CC(=O)OCC(=O)[C@@]1(O)CC[C@H]2[C@@H]3C[C@H](C)C4=CC(=O)C=C[C@]4(C)[C@H]3[C@@H](O)C[C@@]21C`: the activity, negative = cell killing in test [1] (setting [2]) was -16.5%; in test [1] (setting [3]) it was -18.9%; in test [1] (setting [4]), -15.4%; in test [1] (setting [5]), 1.15%. Also, the Potency entry with astro is “inactive”.
With `COc1ccc(C[C@@H](C)NC[C@H](O)c2ccc(O)c(NC=O)c2)cc1`, the activity, negative = cell killing was -17.2% in test [1] (setting [2]), 5.61% in test [1] (setting [3]) and -20.1% in test [1] (setting [5]). In addition, in test [1] (tumour line A), the Potency is 12.6 µM (active). For the same molecule, in the test on astro, the Potency entry was “inactive”.
Consider `CC1=C(/C=C/C(C)=C/C=C/C(C)=C/C=C/C=C(C)/C=C/C=C(C)/C=C/C2=C(C)CCCC2(C)C)C(C)(C)CCC1`, for which the activity, negative = cell killing in test [1] (setting [2]) was -10.1%; in test [1] (setting [3]), -14.5%; in test [1] (setting [4]), -34.5%; in test [1] (setting [5]), 5.35%. Further, in the test with astro, the Potency result was “inactive”.
Taken in the same sequence, the figures for `O=C(O)CCC(=O)C(=O)O` were -7.95%, 2.23%, -23.8%, 3.09% and “inactive”.
Turning to `NCc1ccccc1CC(=O)N[C@@H]1C(=O)N2C(C(=O)O)=C(CSc3nnnn3CC(=O)O)CS[C@H]12`, the activity, negative = cell killing is -8.3% in test [1] (setting [6]), -4.52% in test [1] (setting [7]), -30% in test [1] (setting [8]) and -23.4% in test [1] (setting [9]). Besides, the Potency result with astro is “inactive”.
Taken in the same sequence, the figures for `CO[C@H]1C[C@H](O[C@H]2[C@H](C)[C@@H](O[C@@H]3O[C@H](C)C[C@H](N(C)C)[C@H]3OC(C)=O)[C@@H](C)C[C@]3(CO3)C(=O)[C@H](C)[C@@H](OC(C)=O)[C@@H](C)[C@@H](C)OC(=O)[C@@H]2C)O[C@@H](C)[C@@H]1OC(C)=O` were -16.4%, -6.68%, -16.6%, -20.4% and “inactive”.
Taken in the same sequence, the figures for `CC(Oc1ccccc1)C(=O)N[C@@H]1C(=O)N2[C@@H]1SC(C)(C)[C@@H]2C(=O)O` (stereo partly specified) were 1.64%, -4.78%, -2.95%, 2.19% and “inactive”.
Take `C[C@@H]1[C@H](O)[C@@H](C)/C=C/C=C\C=C\C=C\C=C\C=C\C=C\[C@H](O[C@@H]2O[C@H](C)[C@@H](O)[C@H](N)[C@@H]2O)C[C@@H]2O[C@](O)(C[C@@H](O)C[C@@H](O)[C@H](O)CC[C@@H](O)C[C@@H](O)CC(=O)O[C@H]1C)C[C@H](O)[C@H]2C(=O)O` (stereo in doubt): the activity, negative = cell killing in test [1] (setting [2]) was -6.2%; in test [1] (setting [3]), -9.92%; in test [1] (setting [4]), -13.6%; in test [1] (setting [5]), -5.87%. Also, in the test with astro, the Potency result is “inactive”.
As to `C[C@]12O[C@H](C[C@]1(O)CO)n1c3ccccc3c3c4c(c5c6ccccc6n2c5c31)CNC4=O`, the activity, negative = cell killing in test [1] (setting [5]) was -97.6%. Besides, the Potency in test [1] (tumour line A) is 7.08 µM (active); in test [1] (tumour line B), 4.47 µM (active); in test [1] (tumour line D) it was 3.16 µM (active); in the test on astro, 0.447 µM (active).
For the molecule `CC1(C)S[C@@H]2[C@H](NC(=O)Cc3ccccc3)C(=O)N2[C@H]1C(=O)O`, the activity, negative = cell killing is -9.27% in test [1] (setting [2]), -18.5% in test [1] (setting [3]), -18.5% in test [1] (setting [4]) and -5.88% in test [1] (setting [5]). Besides, the Potency entry in the test with astro is “inactive”.
As for `Cc1cn([C@H]2C[C@H](O)[C@@H](CO)O2)c(=O)[nH]c1=O`, the activity, negative = cell killing is -14.8% in test [1] (setting [2]), 6.82% in test [1] (setting [3]), -23.5% in test [1] (setting [4]) and -19.1% in test [1] (setting [5]). The Potency result in the test on astro was “inactive”.
Take `CC(=O)N(CC(C)C(=O)O)c1c(I)cc(I)c(N)c1I` (stereo unspecified): the activity, negative = cell killing in test [1] (setting [6]) was -1.12%; in test [1] (setting [7]) it was -5.01%; in test [1] (setting [8]), -13.7%; in test [1] (setting [9]), -23.8%. Further, in the test with astro, the Potency result is “inactive”.
Consider `O=C(O)c1cc(=O)c2c3nc4ccccc4oc-3cc(=O)c2[nH]1`, for which the activity, negative = cell killing is -7.08% in test [1] (setting [2]), -5.52% in test [1] (setting [3]), -20.9% in test [1] (setting [4]) and -22.4% in test [1] (setting [5]). Moreover, the Potency entry in the test on astro was “inactive”.
On to `CCCCCCCC(=O)O`, for which the activity, negative = cell killing is -7.1% in test [1] (setting [2]), -17.5% in test [1] (setting [3]), -22.2% in test [1] (setting [4]) and -13.3% in test [1] (setting [5]). The Potency result in the test on astro was “inactive”.
For the molecule `CC[C@H]1OC(=O)[C@H](C)[C@@H](O[C@H]2C[C@@](C)(OC)[C@@H](O)[C@H](C)O2)[C@H](C)[C@@H](O[C@@H]2O[C@H](C)C[C@H](N(C)C)[C@H]2O)[C@](C)(O)C[C@@H](C)/C(=N\OCOCCOC)[C@H](C)[C@@H](O)[C@]1(C)O`, the activity, negative = cell killing is -5.57% in test [1] (setting [6]), -9.58% in test [1] (setting [7]), -24% in test [1] (setting [8]) and -24.2% in test [1] (setting [9]). The Potency entry in the test on astro is “inactive”.
As for `Nc1ccn([C@H]2CS[C@@H](CO)O2)c(=O)n1`, the activity, negative = cell killing was -4.08% in test [1] (setting [2]), 8.01% in test [1] (setting [3]), -14.1% in test [1] (setting [4]) and 0.221% in test [1] (setting [5]). Further, the Potency result in the test on astro is “inactive”.
Taken in the same sequence, the figures for `CC(=O)O[C@]1(C(C)=O)CC[C@H]2[C@@H]3CCC4=CC(=O)CC[C@]4(C)[C@@]3(F)[C@@H](O)C[C@@]21C` were -7.13%, -7.73%, 6.04%, 8.8% and “inactive”.
`Cc1ccccc1OCC(O)CNCCOc1ccc(C(N)=O)cc1` (stereo unspecified): the results for the activity, negative = cell killing in test [1] (setting [2]), in test [1] (setting [3]) and in test [1] (setting [5]) were 6.35%, -24% and -1.19%, respectively. Further, the Potency in test [1] (tumour line A) was 17.8 µM (active). For the same molecule, the Potency entry in the test on astro was “inactive”.
On to `CC1(C)S[C@@H]2[C@H](NC(=O)[C@@H](NC(=O)N3CCNC3=O)c3ccccc3)C(=O)N2[C@H]1C(=O)O`, for which the activity, negative = cell killing in test [1] (setting [6]) was -8.8%; in test [1] (setting [7]) it was -3.93%; in test [1] (setting [8]), -6.96%; in test [1] (setting [9]), -17.7%. Further, the Potency entry in the test on astro was “inactive”.
Taken in the same sequence, the figures for `C[C@H](CCC(=O)O)[C@H]1CC[C@H]2[C@@H]3[C@H](O)C[C@@H]4C[C@H](O)CC[C@]4(C)[C@H]3CC[C@]12C` were 0.416%, 1.96%, 6.12%, -15.4% and “inactive”.
With `IC(I)I`, the activity, negative = cell killing was -9.98% in test [1] (setting [2]), -13.1% in test [1] (setting [3]), -9.65% in test [1] (setting [4]) and 2.5% in test [1] (setting [5]). The Potency result in the test with astro is “inactive”.
Consider `CC(=O)N[C@@H](CC(=O)N[C@@H](CCC(=O)O)C(=O)O)C(=O)O`, for which the activity, negative = cell killing is -3.93% in test [1] (setting [2]), 0.816% in test [1] (setting [3]) and 6.84% in test [1] (setting [5]). For the same molecule, in test [1] (tumour line A), the Potency is 22.4 µM (active). Moreover, the Potency entry with astro is “inactive”.
Regarding `CCOC(C)=O`, the activity, negative = cell killing in test [1] (setting [2]) was -6.99%; in test [1] (setting [3]), -8.33%; in test [1] (setting [4]), -18.3%; in test [1] (setting [5]), 2.8%. For the same molecule, the Potency result in the test on astro is “inactive”.
Taken in the same sequence, the figures for `O=C(O)CN(CCN(CC(=O)O)CC(=O)O)CC(=O)O` were -9.39%, -15%, -14.7%, -16.4% and “inactive”.
On to `CN1C(=O)CN2CCc3ccccc3C2c2cc(Cl)ccc21` (stereo unspecified), for which the activity, negative = cell killing in test [1] (setting [2]) is -19.8%; in test [1] (setting [3]), -13.4%; in test [1] (setting [4]), -22.5%; in test [1] (setting [5]), -33.9%. In addition, in the test with astro, the Potency result is “inactive”.
As to `CN(C)CC/C=C1/c2ccccc2CSc2ccccc21`, the activity, negative = cell killing in test [1] (setting [6]) is -1.3%; in test [1] (setting [7]), -26.2%. In addition, the Potency in test [1] (tumour line A) and in test [1] (tumour line D) was 12.6 µM (active) each time. The Potency result in the test with astro is “inactive”.
Take `COC(=O)CCC(=O)CN`: the activity, negative = cell killing in test [1] (setting [2]) is -21.7%; in test [1] (setting [3]), -18.7%; in test [1] (setting [4]), -28.4%; in test [1] (setting [5]), -13.1%. The Potency entry in the test with astro is “inactive”.
Take `CCN(CC)Cc1cc(Nc2ccnc3cc(Cl)ccc23)ccc1O`: the activity, negative = cell killing in test [1] (setting [6]) is -18.3%. In addition, the Potency in test [1] (tumour line A) is 12.6 µM (active); in test [1] (tumour line D) it was 14.1 µM (active). Besides, the Potency result with astro is “inactive”.
In the case of `CO[C@@H]1[C@@H](O[C@@H]2O[C@H](C)[C@@H](O[C@H]3C[C@@](C)(O)[C@@H](O)[C@H](C)O3)[C@H](N(C)C)[C@H]2O)[C@@H](CC=O)C[C@@H](C)[C@@H](O[C@@H]2CC[C@H](N(C)C)[C@@H](C)O2)/C=C/C=C/C[C@@H](C)OC(=O)C[C@H]1O`, the activity, negative = cell killing was -1.82% in test [1] (setting [6]), 2.63% in test [1] (setting [7]) and 8.89% in test [1] (setting [8]). Also, the Potency entry with astro was “inactive”.
For the molecule `CCCCC/C=C\C/C=C\CCCCCCCC(=O)O`, the activity, negative = cell killing in test [1] (setting [2]) was -6.32%; in test [1] (setting [3]) it was -10.3%; in test [1] (setting [5]), 11.8%. In addition, the Potency result in the test on astro was “inactive”.
Taken in the same sequence, the figures for `C#CCOc1ccc2c(C)cc(=O)oc2c1` were -16.6%, -17.5%, -16.5% and “inactive”.
